The text below walks through data of paper PMC7862700, “An all-to-all approach to the identification of sequence-specific readers for epigenetic DNA modifications on cytosine”.

Test in all cases: DAPPL (digital affinity profiling via proximity ligation, sequencing); 10 mM Tris-HCl pH 7.5, 50 mM NaCl, 1 mM DTT, 4% glycerol, room temperature, 30 min; GST-TFs on glutathione beads, 16-mer random dsDNA library, 0.1% formaldehyde crosslink after washing; high values mean tight binding
Holding throughout (settings): protein: recombinant; tags: N-terminal GST; dsDNA, one strand shown

In one assay the target is T1, ERF (Homo sapiens, UniProt P50548 1-548).
T1 sequence: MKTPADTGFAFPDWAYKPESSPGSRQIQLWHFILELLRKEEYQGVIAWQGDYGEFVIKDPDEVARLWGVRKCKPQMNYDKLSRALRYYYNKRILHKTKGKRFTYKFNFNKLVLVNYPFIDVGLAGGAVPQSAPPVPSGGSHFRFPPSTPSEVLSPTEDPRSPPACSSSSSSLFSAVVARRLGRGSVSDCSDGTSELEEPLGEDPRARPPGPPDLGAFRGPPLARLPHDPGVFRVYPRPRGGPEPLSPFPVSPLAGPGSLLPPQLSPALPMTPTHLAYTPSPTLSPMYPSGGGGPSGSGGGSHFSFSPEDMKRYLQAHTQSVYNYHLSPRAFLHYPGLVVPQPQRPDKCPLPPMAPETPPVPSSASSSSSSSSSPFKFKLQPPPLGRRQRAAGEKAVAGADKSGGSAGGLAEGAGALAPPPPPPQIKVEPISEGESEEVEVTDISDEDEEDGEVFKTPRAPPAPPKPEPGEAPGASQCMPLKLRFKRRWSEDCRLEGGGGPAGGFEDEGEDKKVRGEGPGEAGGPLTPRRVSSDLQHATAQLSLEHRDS
The method in brief: (§1)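 Sequencing on an Illumina NextSeq500 followed washing, crosslinking with 0.1% formaldehyde, proximity ligation (BsaI/T4 ligase, 1 h, 37 °C) and PCR amplification of pools that had been incubated for 30 min at room temperature with 200 nmole of a random double-stranded 16-mer DNA library in Tris/NaCl/DTT/glycerol buffer. Each pool held DNA-barcoded human transcription factors, expressed in yeast as GST fusions and captured on glutathione beads, plus a tag-only sample. Binding signal is a hexamer's read frequency for a factor divided by its frequency in the tag-only sample.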

A further assay addresses T2, ETV3L (Homo sapiens, UniProt Q6ZN32 1-361).
T2 sequence: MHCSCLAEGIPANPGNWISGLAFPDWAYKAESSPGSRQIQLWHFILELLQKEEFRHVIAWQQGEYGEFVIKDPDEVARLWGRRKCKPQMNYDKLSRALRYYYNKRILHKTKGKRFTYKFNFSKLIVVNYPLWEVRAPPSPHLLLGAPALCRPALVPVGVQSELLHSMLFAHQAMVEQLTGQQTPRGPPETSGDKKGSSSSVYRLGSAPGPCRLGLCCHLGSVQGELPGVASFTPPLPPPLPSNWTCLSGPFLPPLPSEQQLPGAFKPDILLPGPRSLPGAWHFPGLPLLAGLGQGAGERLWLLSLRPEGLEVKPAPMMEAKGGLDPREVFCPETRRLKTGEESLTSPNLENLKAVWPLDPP
A digest of the protocol: as §1

Another assay has as its target T3, ETS2 (Homo sapiens, UniProt P15036 1-469).
T3 sequence: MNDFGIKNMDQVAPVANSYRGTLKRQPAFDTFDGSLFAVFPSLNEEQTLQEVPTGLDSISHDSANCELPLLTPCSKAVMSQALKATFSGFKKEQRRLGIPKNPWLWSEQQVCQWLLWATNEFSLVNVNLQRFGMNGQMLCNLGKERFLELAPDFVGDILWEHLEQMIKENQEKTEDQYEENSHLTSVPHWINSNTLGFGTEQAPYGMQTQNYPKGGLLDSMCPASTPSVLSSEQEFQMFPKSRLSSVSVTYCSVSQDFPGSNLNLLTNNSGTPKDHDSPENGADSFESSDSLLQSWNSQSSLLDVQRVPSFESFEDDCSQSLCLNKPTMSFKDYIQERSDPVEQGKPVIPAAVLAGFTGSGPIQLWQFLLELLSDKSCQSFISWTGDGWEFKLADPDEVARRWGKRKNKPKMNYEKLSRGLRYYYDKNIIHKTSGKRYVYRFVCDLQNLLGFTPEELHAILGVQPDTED
A digest of the protocol:
as §1

Another assay deals with T4, SPDEF (Homo sapiens, UniProt O95238 1-335).
T4 sequence: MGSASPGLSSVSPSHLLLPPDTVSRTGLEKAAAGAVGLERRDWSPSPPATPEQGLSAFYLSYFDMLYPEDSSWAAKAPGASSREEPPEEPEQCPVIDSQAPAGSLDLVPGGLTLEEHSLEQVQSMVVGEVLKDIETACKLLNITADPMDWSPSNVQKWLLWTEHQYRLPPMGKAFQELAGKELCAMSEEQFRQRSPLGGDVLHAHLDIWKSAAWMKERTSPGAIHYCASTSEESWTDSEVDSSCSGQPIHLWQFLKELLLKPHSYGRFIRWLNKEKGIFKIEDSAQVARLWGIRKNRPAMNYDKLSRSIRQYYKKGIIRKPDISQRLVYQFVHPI
The method in brief: as §1

For another assay, the target named is T5, ETV7 (Homo sapiens, UniProt Q9Y603 1-341).
T5 sequence: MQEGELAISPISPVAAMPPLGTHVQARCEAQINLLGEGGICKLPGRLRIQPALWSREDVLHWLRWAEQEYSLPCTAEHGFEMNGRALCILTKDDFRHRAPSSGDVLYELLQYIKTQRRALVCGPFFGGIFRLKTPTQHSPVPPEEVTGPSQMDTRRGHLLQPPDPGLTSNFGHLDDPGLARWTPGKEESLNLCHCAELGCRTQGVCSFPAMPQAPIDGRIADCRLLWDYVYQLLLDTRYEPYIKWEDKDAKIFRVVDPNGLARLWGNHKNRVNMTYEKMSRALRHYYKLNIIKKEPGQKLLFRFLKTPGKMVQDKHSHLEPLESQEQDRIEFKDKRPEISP
The method in brief: as §1

The target in the next assay is T6, ELF5 (Homo sapiens, UniProt Q9UKW6-2 1-255).
T6 sequence: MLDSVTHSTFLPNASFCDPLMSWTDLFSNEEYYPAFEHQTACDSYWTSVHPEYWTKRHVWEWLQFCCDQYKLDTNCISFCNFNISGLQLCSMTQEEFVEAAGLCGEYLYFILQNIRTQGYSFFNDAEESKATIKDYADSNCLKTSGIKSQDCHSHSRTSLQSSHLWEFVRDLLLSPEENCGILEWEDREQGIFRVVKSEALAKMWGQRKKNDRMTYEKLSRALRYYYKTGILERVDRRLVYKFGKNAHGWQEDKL
A digest of the protocol:
as §1

A further assay has as its target T7, ETV3 (Homo sapiens, UniProt P41162-2 1-143).
T7 sequence: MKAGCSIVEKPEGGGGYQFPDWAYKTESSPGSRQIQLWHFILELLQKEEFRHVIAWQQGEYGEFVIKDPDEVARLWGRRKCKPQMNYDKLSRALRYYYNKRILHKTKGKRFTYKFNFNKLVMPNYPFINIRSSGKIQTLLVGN
A digest of the protocol: as §1

The next assay deals with ETV6 (Homo sapiens, UniProt P41212 1-452). The method in brief:
as §1

Sequence of ETV6 (P41212 whole entry): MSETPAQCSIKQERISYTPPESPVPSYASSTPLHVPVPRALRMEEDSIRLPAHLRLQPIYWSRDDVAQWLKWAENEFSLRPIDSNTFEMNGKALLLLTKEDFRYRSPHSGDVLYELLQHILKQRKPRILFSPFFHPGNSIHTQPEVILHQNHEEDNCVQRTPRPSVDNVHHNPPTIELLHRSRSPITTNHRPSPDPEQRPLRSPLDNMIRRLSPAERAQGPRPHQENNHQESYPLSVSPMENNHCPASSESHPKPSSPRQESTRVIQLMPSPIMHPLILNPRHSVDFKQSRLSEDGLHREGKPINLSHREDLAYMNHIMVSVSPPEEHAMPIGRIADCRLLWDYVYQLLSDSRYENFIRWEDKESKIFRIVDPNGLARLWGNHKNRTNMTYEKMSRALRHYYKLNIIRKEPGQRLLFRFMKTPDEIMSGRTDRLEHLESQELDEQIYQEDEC

For CCCATT, the binding signal with ERF was 1.32 fold enrichment (6-mer frequency, TF over GST control); in the assay with ETV3L, 1.3 fold enrichment (6-mer frequency, TF over GST control); with ETS2, 1.43 fold enrichment (6-mer frequency, TF over GST control); with SPDEF, 1.19 fold enrichment (6-mer frequency, TF over GST control); with ETV7 it was 1.38 fold enrichment (6-mer frequency, TF over GST control); with ELF5 it was 1.4 fold enrichment (6-mer frequency, TF over GST control). Besides, the binding signal with ETV3 was 1.24 fold enrichment (6-mer frequency, TF over GST control); with ETV6, 1.29 fold enrichment (6-mer frequency, TF over GST control).
As to TTCTCT, the binding signal in the assay with ERF was 1.19 fold enrichment (6-mer frequency, TF over GST control); in the assay with ETV3L, 1.39 fold enrichment (6-mer frequency, TF over GST control); with ETS2, 1.23 fold enrichment (6-mer frequency, TF over GST control); with SPDEF it was 1.31 fold enrichment (6-mer frequency, TF over GST control); with ETV7, 1.26 fold enrichment (6-mer frequency, TF over GST control); in the assay with ELF5, 1.35 fold enrichment (6-mer frequency, TF over GST control). The binding signal with ETV3 is 1.3 fold enrichment (6-mer frequency, TF over GST control); with ETV6 it was 1.24 fold enrichment (6-mer frequency, TF over GST control).
With CTCTGC, the binding signal is 1.56 fold enrichment (6-mer frequency, TF over GST control) with ERF; 1.52 fold enrichment (6-mer frequency, TF over GST control) in the assay with ETV3L; 1.54 fold enrichment (6-mer frequency, TF over GST control) with ETS2; 1.4 fold enrichment (6-mer frequency, TF over GST control) with SPDEF; 1.27 fold enrichment (6-mer frequency, TF over GST control) in the assay with ETV7; 1.34 fold enrichment (6-mer frequency, TF over GST control) in the assay with ELF5. For the same sequence, the binding signal is 1.5 fold enrichment (6-mer frequency, TF over GST control) with ETV3 and 1.27 fold enrichment (6-mer frequency, TF over GST control) in the assay with ETV6.
Take CCGATA: the binding signal is 1.13 fold enrichment (6-mer frequency, TF over GST control) with ERF; 1.05 fold enrichment (6-mer frequency, TF over GST control) in the assay with ETV3L; 1.16 fold enrichment (6-mer frequency, TF over GST control) in the assay with ETS2; 1.05 fold enrichment (6-mer frequency, TF over GST control) with SPDEF; 1.06 fold enrichment (6-mer frequency, TF over GST control) with ETV7; 1.1 fold enrichment (6-mer frequency, TF over GST control) in the assay with ELF5. Also, the binding signal was 1.14 fold enrichment (6-mer frequency, TF over GST control) with ETV3 and 1.12 fold enrichment (6-mer frequency, TF over GST control) with ETV6.
As for TACCAA, the binding signal in the assay with ERF was 1.14 fold enrichment (6-mer frequency, TF over GST control); with ETV3L, 1.08 fold enrichment (6-mer frequency, TF over GST control); with ETS2, 1.18 fold enrichment (6-mer frequency, TF over GST control); with SPDEF, 1.17 fold enrichment (6-mer frequency, TF over GST control); with ETV7, 1.13 fold enrichment (6-mer frequency, TF over GST control); with ELF5, 1.09 fold enrichment (6-mer frequency, TF over GST control). Moreover, the binding signal was 1.13 fold enrichment (6-mer frequency, TF over GST control) with ETV3 and 1.17 fold enrichment (6-mer frequency, TF over GST control) in the assay with ETV6.
In the case of GTTTTT, the binding signal with ERF was 1.07 fold enrichment (6-mer frequency, TF over GST control); with ETV3L, 1.3 fold enrichment (6-mer frequency, TF over GST control); with ETS2, 1.25 fold enrichment (6-mer frequency, TF over GST control); with SPDEF it was 1.23 fold enrichment (6-mer frequency, TF over GST control); with ETV7, 1.2 fold enrichment (6-mer frequency, TF over GST control); with ELF5 it was 1.36 fold enrichment (6-mer frequency, TF over GST control). Also, the binding signal in the assay with ETV3 was 1.34 fold enrichment (6-mer frequency, TF over GST control); with ETV6 it was 1.21 fold enrichment (6-mer frequency, TF over GST control).
As to CTCTAG, the binding signal in the assay with ERF is 1.31 fold enrichment (6-mer frequency, TF over GST control); with ETV3L, 1.28 fold enrichment (6-mer frequency, TF over GST control); with ETS2, 1.26 fold enrichment (6-mer frequency, TF over GST control); with SPDEF, 1.24 fold enrichment (6-mer frequency, TF over GST control); with ETV7, 1.27 fold enrichment (6-mer frequency, TF over GST control); with ELF5, 1.22 fold enrichment (6-mer frequency, TF over GST control). Moreover, the binding signal in the assay with ETV3 was 1.4 fold enrichment (6-mer frequency, TF over GST control); with ETV6 it was 1.34 fold enrichment (6-mer frequency, TF over GST control).
